TWEAK Fn14 block = TWEAK-Fn14 signaling inhibition. TWEAK-stimulated Fn14 reporter cells, luciferase luminescence, 8 h. inhibition, % at 10 µM. hit rate 2% among 360,000; in the data active means inhibition above about 50%
HSF-1 act = increases HSF-1 driven luciferase reporter signal; NIH3T3-HGL HSF-1 luciferase reporter, MG132, 8 h; 100% = twice DMSO control signal; hit rate 1.7% among 300,000; activation, % at 9 µM;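 active means mean replicate activation of at least 50% with a set share of replicates each reaching 50%; inconclusive means only one of those two conditions met; inactive means mean below 50% and too few replicates reaching it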
EBV LMP1 NFkB = Epstein-Barr LMP1 NF-kappaB reporter inhibition; LMP1-induced NF-kappaB luciferase reporter cells, luminescence; inhibition, % at 12.5 µM; hit rate 0.69% among 350,000; in the data active means inhibition above about 41%; inconclusive means no clear call, values can overlap the other calls
HSF1 inh = HSF1 inhibition | NIH3T3-HGL HSE-luciferase, MG132-induced, luminescence 8 h; stronger effect = lower value | activity change, negative = inhibition, % at 7.5 µM (by protocol) | hit rate 0.77% among 300,000 | AID 2098;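 active means more than half of replicate wells show activity change below -50%, luminescence cut by over half; inconclusive means some wells, but at most half, below -50%; inactive means no replicate well below -50%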;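 further: luciferase reports HSF-1 transcriptional activity via heat shock element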
LGR2 antag = inhibitors of bursicon-induced Drosophila LGR2 receptor cAMP signaling; HEK293 LGR2, CRE-luciferase, bursicon-stimulated, 4 h; inhibition, % at 9.99 µM; hit rate 0.35% among 380,000; AID 720647;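 active means drop in luminescence signal, shown as inhibition above about 50% in the replicate tests, limit read from the data, passing the limit was not always enough; inconclusive means probably only some replicates passing the limit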;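 further: agonist challenge used bursicon conditioned medium at about half maximal strength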
TROY NFkB inh = TROY signaling inhibition. Q293 LMP1-TROYcd NF-kB luciferase reporter, 4 h. inhibition, % at 10 µM. hit rate 0.98% among 360,000;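 active means compounds whose plate-normalised and pattern-corrected inhibition of the luciferase reporter signal at the single screening dose is 50% or more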
Each line names hits and unclear results; the compound was inactive in the other large screens. The list is not random: actives were taken first. Their share in the collection is about 3.6%.

CCn1cc([N+](=O)[O-])c(C(=O)Nc2ccc(Cn3nc(C)cc3C)cc2)n1	none
Cc1oc(-c2cccc(Cl)c2)nc1CS(=O)(=O)CC(=O)NC1CC1	HSF-1 act 57
COc1cc(NC(=O)c2ccc(F)cc2)ccc1NC(=O)c1cc2ccccc2o1	none
N/C(=N\OC(=O)c1cccc(F)c1)c1ccccn1	TWEAK Fn14 block 84, LGR2 antag inconclusive, TROY NFkB inh 61
O=C(C[C@H]1C[C@@H]2c3cc(NC(=O)NC4CCCC4)ccc3O[C@@H]2[C@@H](CO)O1)NCc1cccnc1	none (no result: TWEAK Fn14 block, HSF-1 act, EBV LMP1 NFkB, HSF1 inh, TROY NFkB inh)
O=C(c1ccc(F)cc1)N1CCCC(N2CCN(Cc3ccc4c(c3)OCO4)CC2)C1 (stereo unspecified)	HSF1 inh -54.1
Cc1cccc(S(=O)(=O)N[C@@H]2CC[C@H](CCNC(=O)CCN3CCCCC3)O[C@@H]2CO)c1	none (no result: TWEAK Fn14 block, HSF-1 act, EBV LMP1 NFkB, HSF1 inh, TROY NFkB inh)
Nc1ccc(S(=O)(=O)c2ccccc2)nc1	none
CCCNC(=O)N1CCC2(CC1)CN(Cc1ccccc1)[C@@H](CO)c1[nH]c3cc(OC)ccc3c12	none (no result: TWEAK Fn14 block, HSF-1 act, EBV LMP1 NFkB, HSF1 inh, TROY NFkB inh)
CSc1nc(Cl)c(Cc2ccc(OC(C)C)cc2)c(N(C)C)n1	HSF-1 act 58.5 (no result: LGR2 antag)
CC(=O)c1c(N2CCN(C)CC2)nc(=S)n(Cc2ccccc2)c1C	none
CCN(Cc1ccccc1)c1ccccc1	none (no result: HSF-1 act, HSF1 inh)
CCCNC(=O)N1CC2(CN(C(=O)CCC)C2)c2c(n(C)c3cc(OC)ccc23)[C@@H]1CO	none (no result: TWEAK Fn14 block, HSF-1 act, EBV LMP1 NFkB, HSF1 inh, TROY NFkB inh)
COc1ccc(Nc2nc(-c3cccs3)nc3ccccc23)cc1S(=O)(=O)N1CCOCC1	TWEAK Fn14 block 97
COc1cc(C(=O)NCC2CCCO2)ccc1OCc1ccc(Cl)cc1Cl (stereo unspecified)	HSF-1 act 72
Cc1csc2nc(CSc3nc4ccccc4o3)c(Br)n12	HSF-1 act 110 (no result: LGR2 antag)
CC(=O)N/C(=N\c1nc(C)cc(C)n1)Nc1ccc2ccccc2c1	TWEAK Fn14 block 74, HSF1 inh -51, TROY NFkB inh 77
Cc1ccc(CNC(=O)CSc2nccn(-c3ccc(C)c(F)c3)c2=O)cc1	none
CCCNC(=O)[C@@H]1[C@@H](CO)[C@@H]2Cn3c(cccc3=O)[C@@H]2N1C(=O)C1CC1	none (no result: TWEAK Fn14 block, HSF-1 act, EBV LMP1 NFkB, HSF1 inh, TROY NFkB inh)
Cc1c(/C(O)=C2\C(=O)C(=O)N(CCCN(C)C)C2c2ccccc2)cnn1-c1ccccc1 (stereo unspecified)	TWEAK Fn14 block 81.5, TROY NFkB inh 86.2 (no result: HSF-1 act, HSF1 inh)
COc1ccc(/C(C)=N/NC(=S)NCCc2ccccc2)c(O)c1	HSF-1 act 53
C[C@@H]1CCCCO[C@@H](CN(C)Cc2ccc(C(=O)O)cc2)[C@@H](C)CN([C@@H](C)CO)C(=O)c2cc(NC(=O)Nc3cccc4ccccc34)ccc2O1	none (no result: TWEAK Fn14 block, HSF-1 act, EBV LMP1 NFkB, HSF1 inh, TROY NFkB inh)
O=C(c1ccc(F)cc1)c1ccc(N2CCCC2)cc1	none (no result: LGR2 antag, TROY NFkB inh)
Cc1ccc2oc(/N=C(\N)NC(=O)C(C)(C)C)nc2c1	TWEAK Fn14 block 103.5, EBV LMP1 NFkB 65.9, HSF1 inh -90.9, LGR2 antag 99.5, TROY NFkB inh 92.1
CC(C)(C)n1ncc2c(=O)n(CC(=O)N3CCc4ccccc43)cnc21	TWEAK Fn14 block 59, TROY NFkB inh 60 (no result: LGR2 antag)
C[C@@H]1CN([C@@H](C)CO)C(=O)Cc2cc(NC(=O)Cn3cnnn3)ccc2O[C@@H]1CN(C)C(=O)Nc1ccccc1	none (no result: TWEAK Fn14 block, HSF-1 act, EBV LMP1 NFkB, HSF1 inh, TROY NFkB inh)
C[C@@H]1CN([C@@H](C)CO)C(=O)c2cc(-c3cncnc3)cnc2O[C@@H]1CN(C)C(=O)Cc1ccccc1	none (no result: TWEAK Fn14 block, HSF-1 act, EBV LMP1 NFkB, HSF1 inh, TROY NFkB inh)
C[C@@H]1CN([C@@H](C)CO)S(=O)(=O)c2ccc(-c3cccnc3)cc2O[C@@H]1CN(C)Cc1ccncc1	none (no result: TWEAK Fn14 block, HSF-1 act, EBV LMP1 NFkB, HSF1 inh, TROY NFkB inh)
CC(C)CC(=O)/C(=C\c1ccc(Cl)cc1Cl)n1cncn1	TWEAK Fn14 block 106, TROY NFkB inh 74 (no result: LGR2 antag)
CC(C)CNc1ncnc2c1ncn2[C@H]1CN(Cc2ccc(-c3ccccc3)cc2)C[C@@H](CO)O1	TWEAK Fn14 block 51 (no result: HSF-1 act, EBV LMP1 NFkB, HSF1 inh)
COCC(=O)Nc1ccc2c(c1)OC[C@H](C)N(C(=O)c1ccccc1)C[C@H](C)[C@@H](OC)CN(C)C2=O	none (no result: TWEAK Fn14 block, HSF-1 act, EBV LMP1 NFkB, HSF1 inh, TROY NFkB inh)
CCOC(=O)c1nc(S(C)(=O)=O)ncc1Cl	none (no result: HSF-1 act, HSF1 inh)
S=C(N/N=C1\CCc2ccccc21)NC1CCCCC1	TWEAK Fn14 block 74.2, HSF1 inh -55.1, TROY NFkB inh 70.9
CCS(=O)(=O)Nc1ccc(-c2nc3cccnc3s2)cc1	TWEAK Fn14 block 69
CCc1ccc(C(=O)Nc2ccc(OC)c(S(=O)(=O)N3CCOCC3)c2)cc1	none
Cc1ccc2c(Cl)c(C(=O)NCCc3ccccc3)sc2c1	HSF-1 act 77
Clc1ccc(SCCn2cncn2)cc1	none (no result: LGR2 antag)

Compound activity (PubChem)
